# Measured values: ChEMBL document CHEMBL3988442, “University of Dundee, Small-Polar-MMV Screening Library” (2021)
# For some assays here: Measured potencies and affinities stand elsewhere.
# Legend:
# [1] = molecular target: T1, Methionyl-tRNA synthetase, putative (Leishmania donovani (strain BPK282A1)) (UniProt E9BF75); assay: Leishmania donovani Methionine tRNA synthetase (LdMetRS):v7. Dose response assay; format: functional; parameters: conc 80 nM, time 150 minutes
# T1 sequence (whole entry): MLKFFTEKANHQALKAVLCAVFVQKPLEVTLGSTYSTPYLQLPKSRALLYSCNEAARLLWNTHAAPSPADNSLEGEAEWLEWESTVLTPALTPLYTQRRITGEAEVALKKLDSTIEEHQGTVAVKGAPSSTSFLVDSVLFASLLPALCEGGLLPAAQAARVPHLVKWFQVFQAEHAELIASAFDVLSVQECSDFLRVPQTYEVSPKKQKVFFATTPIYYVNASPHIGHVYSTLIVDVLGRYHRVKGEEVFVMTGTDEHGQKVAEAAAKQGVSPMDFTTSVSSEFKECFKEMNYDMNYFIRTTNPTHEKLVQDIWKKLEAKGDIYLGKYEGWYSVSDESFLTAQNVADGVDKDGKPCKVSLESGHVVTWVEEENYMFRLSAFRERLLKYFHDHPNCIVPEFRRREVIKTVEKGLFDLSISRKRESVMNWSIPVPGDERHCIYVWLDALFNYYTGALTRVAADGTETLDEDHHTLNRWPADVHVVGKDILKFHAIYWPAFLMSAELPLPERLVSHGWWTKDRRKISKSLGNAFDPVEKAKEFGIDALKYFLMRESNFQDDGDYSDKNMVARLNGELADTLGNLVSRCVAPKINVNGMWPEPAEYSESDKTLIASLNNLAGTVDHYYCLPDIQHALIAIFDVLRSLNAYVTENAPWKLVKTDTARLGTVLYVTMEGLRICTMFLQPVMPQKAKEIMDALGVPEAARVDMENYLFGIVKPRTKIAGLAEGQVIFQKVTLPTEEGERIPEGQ
# [2] = molecular target: Protein translocase subunit SecA (Escherichia coli (strain K12)) (UniProt P10408); assay: Assay to Identify E. coli SecA ATPase Inhibitors; format: functional; parameters: scale not given: direction of the effect not stated beside the values; conditions: 30 µM
# [3] = molecular target: T2, Ubiquitin-activating enzyme e1, putative (Leishmania donovani (strain BPK282A1)) (UniProt E9BSI1); assay: Leishmania donovani Ubiquitin Activating Enzyme (LdE1); format: functional; parameters: scale not given: direction of the effect not stated beside the values; conditions: 30 µM
# T2 sequence (whole entry): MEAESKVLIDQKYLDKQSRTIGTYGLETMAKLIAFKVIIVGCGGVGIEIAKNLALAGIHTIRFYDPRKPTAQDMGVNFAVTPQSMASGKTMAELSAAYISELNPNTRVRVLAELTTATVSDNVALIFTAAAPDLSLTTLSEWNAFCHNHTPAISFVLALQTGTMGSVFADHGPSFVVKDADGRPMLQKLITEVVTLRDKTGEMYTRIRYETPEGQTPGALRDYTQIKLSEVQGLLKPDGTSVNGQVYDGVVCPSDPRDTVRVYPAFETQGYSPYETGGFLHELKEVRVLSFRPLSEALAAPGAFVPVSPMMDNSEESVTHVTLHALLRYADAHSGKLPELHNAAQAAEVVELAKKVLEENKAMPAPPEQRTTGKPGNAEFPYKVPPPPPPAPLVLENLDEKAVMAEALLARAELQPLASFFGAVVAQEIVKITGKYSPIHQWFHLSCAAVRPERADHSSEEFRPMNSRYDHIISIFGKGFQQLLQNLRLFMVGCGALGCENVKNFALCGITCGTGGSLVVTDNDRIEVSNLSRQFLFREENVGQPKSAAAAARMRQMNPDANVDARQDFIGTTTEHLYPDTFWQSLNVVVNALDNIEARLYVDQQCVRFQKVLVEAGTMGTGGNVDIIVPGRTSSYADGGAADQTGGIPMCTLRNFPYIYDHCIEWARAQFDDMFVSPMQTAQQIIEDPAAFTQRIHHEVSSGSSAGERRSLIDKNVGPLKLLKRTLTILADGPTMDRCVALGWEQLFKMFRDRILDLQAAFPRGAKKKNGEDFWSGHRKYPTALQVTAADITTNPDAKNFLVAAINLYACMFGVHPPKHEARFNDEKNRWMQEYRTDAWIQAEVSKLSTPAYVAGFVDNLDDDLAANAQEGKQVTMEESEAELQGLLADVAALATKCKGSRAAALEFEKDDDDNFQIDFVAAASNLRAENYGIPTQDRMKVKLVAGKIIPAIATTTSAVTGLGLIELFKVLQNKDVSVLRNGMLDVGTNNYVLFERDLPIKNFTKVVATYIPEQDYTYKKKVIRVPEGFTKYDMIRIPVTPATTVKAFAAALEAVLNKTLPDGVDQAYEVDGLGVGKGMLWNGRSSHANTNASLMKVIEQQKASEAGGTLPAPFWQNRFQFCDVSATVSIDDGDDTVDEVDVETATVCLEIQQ
# [4] = molecular target: AMP-activated protein kinase, AMPK (Homo sapiens) (UniProt P54646+O43741+P54619+Q9UGJ0+Q9Y478+Q13131+Q9UGI9); assay: AMP-dependent Kinase enzyme assay. An in vitro enzyme assay that detects ADP turnover that is directly proportional to AMPK activity. This uses naive AMPK that is activated during the assay with MK-8722; format: functional; parameters: scale not given: direction of the effect not stated beside the values; conditions: 30 µM
# [5] = molecular target: Sialic acid-binding Ig-like lectin 9 (Homo sapiens) (UniProt Q9Y336); assay: Hs-Siglec9 ALPHAscreen SOP 20170721; parameters: scale not given: direction of the effect not stated beside the values; conditions: 10 µM
# Trypanosoma cruzi = assay: Trypanosoma cruzi phosphomannomutase and mannose-1-phosphate guanylyltransferase assay; format: functional; parameters: scale not given: direction of the effect not stated beside the values; conditions: 10 µM
# [6] = molecular target: T3, Arginase-2, mitochondrial (Homo sapiens) (UniProt P78540); assay: in vitro enzyme assay to detect the production of urea directly proportional to the activity of Arginase II; format: functional; parameters: scale not given: in the data most compounds retested in dose-response had high values; conditions: 33.3 µM
# T3 sequence (whole entry): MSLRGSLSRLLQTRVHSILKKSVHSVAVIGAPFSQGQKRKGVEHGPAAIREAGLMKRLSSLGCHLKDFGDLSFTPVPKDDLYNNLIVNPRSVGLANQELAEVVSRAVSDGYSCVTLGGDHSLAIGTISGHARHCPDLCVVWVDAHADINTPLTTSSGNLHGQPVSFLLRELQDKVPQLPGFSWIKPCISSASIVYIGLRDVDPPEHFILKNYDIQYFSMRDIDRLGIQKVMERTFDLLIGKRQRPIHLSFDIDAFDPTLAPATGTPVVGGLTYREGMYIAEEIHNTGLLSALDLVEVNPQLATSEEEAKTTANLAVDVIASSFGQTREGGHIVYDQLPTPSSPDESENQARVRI
# [7] = molecular target: T4, Proteasome subunit beta (Trypanosoma cruzi) (UniProt O96673); assay: Trypanosoma cruzi proteasome chymotrypsin-like activity (TcProtChymo) assay.; format: functional; parameters: scale not given: in the data most compounds retested in dose-response had high values; conditions: 9.37 µM
# T4 sequence (whole entry): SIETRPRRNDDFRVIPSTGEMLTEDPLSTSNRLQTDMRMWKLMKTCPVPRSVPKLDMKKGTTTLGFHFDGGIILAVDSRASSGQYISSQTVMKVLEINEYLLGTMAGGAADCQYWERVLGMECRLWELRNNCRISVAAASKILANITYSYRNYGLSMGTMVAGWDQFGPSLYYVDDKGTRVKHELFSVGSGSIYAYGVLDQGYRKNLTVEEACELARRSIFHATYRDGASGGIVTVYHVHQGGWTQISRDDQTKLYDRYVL
# Homo sapiens = species on record: Homo sapiens; assay: To identify inhibition of the IFN signalling (Jak-Stat) pathway via expression of an eGFP reporter gene under the control of an IFN-stimulated response element (ISRE) containing MxA promoter.; format: functional; parameters: scale not given: direction of the effect not stated beside the values; conditions: 30 µM
# [8] = molecular target: T5, Tyrosyl-tRNA synthetase, putative (Trypanosoma cruzi (strain CL Brener)) (UniProt Q4DSP6); assay: Trypanosoma cruzi tyrosyl tRNA synthetase (TcYRS) _High Tyrosine SOP; format: functional; parameters: scale not given: in the data most compounds retested in dose-response had high values; conditions: 30 µM
# T5 sequence (whole entry): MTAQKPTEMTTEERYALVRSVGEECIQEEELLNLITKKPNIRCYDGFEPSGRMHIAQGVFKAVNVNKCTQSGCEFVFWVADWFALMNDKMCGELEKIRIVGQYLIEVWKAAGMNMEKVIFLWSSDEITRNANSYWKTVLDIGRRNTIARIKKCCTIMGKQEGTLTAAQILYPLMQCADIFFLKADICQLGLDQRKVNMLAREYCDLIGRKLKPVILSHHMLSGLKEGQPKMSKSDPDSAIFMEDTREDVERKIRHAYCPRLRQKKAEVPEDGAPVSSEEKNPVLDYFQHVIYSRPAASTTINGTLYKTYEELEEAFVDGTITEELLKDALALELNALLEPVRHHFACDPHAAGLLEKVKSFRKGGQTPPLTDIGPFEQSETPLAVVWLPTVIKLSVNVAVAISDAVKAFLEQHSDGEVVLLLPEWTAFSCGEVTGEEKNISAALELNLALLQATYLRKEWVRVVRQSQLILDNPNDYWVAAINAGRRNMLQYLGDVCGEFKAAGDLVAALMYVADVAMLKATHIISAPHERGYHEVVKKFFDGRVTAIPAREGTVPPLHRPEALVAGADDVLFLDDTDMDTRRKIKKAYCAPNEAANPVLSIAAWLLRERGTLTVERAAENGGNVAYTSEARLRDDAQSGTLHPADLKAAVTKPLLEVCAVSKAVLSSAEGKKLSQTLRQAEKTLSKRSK
# [9] = molecular target: T5, Tyrosyl-tRNA synthetase, putative (Trypanosoma cruzi (strain CL Brener)); assay: Trypanosoma cruzi tyrosyl tRNA synthetase (TcYRS) SOP; format: functional; parameters: scale not given: direction of the effect not stated beside the values; conditions: 30 µM
# [10] = molecular target: Chromo domain-containing protein 1 (Saccharomyces cerevisiae (strain ATCC 204508 / S288c) (Baker's yeast)) (UniProt P32657); assay: ScCHD-1 Enzyme Inhibition Assay; format: functional; parameters: scale not given: in the data most compounds retested in dose-response had high values; conditions: 30 µM
# Sequence of Chromo domain-containing protein 1 (Saccharomyces cerevisiae (strain ATCC 204508 / S288c) (Baker's yeast)) (P32657 whole entry, the tested form may be a part): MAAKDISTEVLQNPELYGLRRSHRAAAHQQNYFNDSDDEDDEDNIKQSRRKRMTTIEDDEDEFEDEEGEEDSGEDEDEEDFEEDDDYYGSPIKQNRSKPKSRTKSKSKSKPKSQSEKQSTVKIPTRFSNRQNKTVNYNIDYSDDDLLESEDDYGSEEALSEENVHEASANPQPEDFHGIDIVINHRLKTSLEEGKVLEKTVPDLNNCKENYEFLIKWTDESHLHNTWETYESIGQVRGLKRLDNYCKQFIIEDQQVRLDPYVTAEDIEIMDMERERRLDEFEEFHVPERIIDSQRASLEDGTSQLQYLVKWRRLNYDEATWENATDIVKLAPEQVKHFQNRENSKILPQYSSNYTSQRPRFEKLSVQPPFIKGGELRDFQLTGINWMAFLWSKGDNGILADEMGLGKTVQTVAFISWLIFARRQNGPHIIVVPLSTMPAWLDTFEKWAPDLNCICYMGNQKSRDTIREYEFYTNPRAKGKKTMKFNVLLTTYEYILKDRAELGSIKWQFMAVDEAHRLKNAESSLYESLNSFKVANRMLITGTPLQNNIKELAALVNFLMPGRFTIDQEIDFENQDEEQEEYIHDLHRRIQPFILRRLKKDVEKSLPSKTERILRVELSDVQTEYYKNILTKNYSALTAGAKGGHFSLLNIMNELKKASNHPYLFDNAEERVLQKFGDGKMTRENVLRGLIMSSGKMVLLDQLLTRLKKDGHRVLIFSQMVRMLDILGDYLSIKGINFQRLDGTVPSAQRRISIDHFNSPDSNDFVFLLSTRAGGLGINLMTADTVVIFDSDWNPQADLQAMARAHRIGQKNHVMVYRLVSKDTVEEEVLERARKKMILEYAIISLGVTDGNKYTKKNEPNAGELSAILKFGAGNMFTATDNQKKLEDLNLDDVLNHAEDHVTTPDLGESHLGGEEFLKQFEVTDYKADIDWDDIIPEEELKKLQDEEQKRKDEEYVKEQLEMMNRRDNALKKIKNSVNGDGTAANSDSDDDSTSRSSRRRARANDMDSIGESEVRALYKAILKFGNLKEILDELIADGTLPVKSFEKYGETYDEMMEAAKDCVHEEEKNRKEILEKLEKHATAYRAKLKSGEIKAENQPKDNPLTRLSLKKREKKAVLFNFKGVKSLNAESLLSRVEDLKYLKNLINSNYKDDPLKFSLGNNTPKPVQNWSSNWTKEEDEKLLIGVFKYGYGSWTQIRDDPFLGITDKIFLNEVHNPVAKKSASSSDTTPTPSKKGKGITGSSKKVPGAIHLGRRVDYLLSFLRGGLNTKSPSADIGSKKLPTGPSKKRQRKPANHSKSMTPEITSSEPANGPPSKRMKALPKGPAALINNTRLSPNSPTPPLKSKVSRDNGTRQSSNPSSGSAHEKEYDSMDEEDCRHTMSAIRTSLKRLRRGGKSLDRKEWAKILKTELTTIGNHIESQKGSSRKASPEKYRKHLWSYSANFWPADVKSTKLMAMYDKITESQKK
# Sequence of Protein translocase subunit SecA (Escherichia coli (strain K12)) (P10408 whole entry): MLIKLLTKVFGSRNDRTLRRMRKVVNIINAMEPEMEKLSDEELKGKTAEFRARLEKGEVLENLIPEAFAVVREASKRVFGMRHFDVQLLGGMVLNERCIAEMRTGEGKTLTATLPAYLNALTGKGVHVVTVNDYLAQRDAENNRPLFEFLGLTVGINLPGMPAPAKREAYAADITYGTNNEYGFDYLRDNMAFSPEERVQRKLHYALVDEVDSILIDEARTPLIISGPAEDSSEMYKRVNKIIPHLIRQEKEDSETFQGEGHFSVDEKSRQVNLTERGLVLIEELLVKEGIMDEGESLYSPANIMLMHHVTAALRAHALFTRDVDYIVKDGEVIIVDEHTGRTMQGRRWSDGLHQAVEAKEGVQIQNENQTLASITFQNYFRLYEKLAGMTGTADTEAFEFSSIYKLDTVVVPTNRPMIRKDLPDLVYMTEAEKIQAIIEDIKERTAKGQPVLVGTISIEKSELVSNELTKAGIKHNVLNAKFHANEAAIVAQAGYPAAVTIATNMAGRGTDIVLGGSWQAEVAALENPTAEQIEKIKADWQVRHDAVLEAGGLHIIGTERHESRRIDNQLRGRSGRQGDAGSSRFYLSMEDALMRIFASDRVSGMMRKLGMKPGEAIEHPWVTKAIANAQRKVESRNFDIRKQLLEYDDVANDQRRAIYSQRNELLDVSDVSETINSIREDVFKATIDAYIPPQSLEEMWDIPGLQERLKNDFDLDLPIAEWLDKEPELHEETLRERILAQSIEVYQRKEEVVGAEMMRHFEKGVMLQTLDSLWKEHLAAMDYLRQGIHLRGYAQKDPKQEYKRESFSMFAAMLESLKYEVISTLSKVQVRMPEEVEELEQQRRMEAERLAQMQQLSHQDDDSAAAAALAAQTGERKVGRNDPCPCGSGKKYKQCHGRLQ
# Sequence of Sialic acid-binding Ig-like lectin 9 (Homo sapiens) (Q9Y336 whole entry): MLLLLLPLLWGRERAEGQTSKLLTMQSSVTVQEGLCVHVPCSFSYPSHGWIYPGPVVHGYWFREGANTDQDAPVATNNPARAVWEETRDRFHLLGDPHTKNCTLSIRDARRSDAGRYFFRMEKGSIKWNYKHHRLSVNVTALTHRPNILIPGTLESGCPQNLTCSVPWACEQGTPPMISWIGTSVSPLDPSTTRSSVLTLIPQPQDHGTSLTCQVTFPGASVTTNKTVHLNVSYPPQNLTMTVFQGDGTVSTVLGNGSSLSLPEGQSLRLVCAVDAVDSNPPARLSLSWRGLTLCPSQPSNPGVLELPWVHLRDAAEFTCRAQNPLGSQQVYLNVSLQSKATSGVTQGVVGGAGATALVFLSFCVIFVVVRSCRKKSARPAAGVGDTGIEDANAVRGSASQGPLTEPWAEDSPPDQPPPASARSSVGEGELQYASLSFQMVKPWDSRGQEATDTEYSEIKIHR
smiles,measurement,setting,value
COc1ccccc1C1(CNc2nnc(C)c(C)c2C#N)CCCC1,PXC50,"[1]; BOTTOM 3.334115973, HILLSLOPE 1.087838863, MAX_EFFECT 53.16698656, TOP 83.15988554",4.21
same,PXC50,[1]; MAX_EFFECT 37.68115942,< 4
same,PXC50,[1]; MAX_EFFECT 40.13605442,< 4
same,PXC50,[1]; MAX_EFFECT 44.81658692,< 4
same,PXC50,[1]; MAX_EFFECT 49.91243433,< 4
CN(CC1CC1)c1ccc2ccc(C(=O)NCCc3ccccc3)cn12,PXC50,"[1]; BOTTOM 0.351029795, HILLSLOPE 1.115089004, MAX_EFFECT 62.13151927, TOP 107.5835515",4.12
same,PXC50,"[1]; BOTTOM 1.92078188, HILLSLOPE 1.430695014, MAX_EFFECT 75.69444444, TOP 86.56449287",4.61
same,PXC50,"[1]; BOTTOM 2.657056439, HILLSLOPE 1.351512964, MAX_EFFECT 68.11091854, TOP 100.0",4.19
same,PXC50,"[1]; BOTTOM -1.049582542, HILLSLOPE 1.242411624, MAX_EFFECT 75.16778523, TOP 98.82108854",4.43
same,PXC50,[1]; MAX_EFFECT 50.8411215,< 4
O=C(CC1=CCCCC1)NCCc1csc(N2CCCC2)n1,PXC50,"[1]; BOTTOM 3.701535951, HILLSLOPE 1.30756587, MAX_EFFECT 71.01449275, TOP 100.0",4.26
same,PXC50,"[1]; BOTTOM -1.141810122, HILLSLOPE 1.921557011, MAX_EFFECT 84.15841584, TOP 100.0",4.32
same,PXC50,[1]; MAX_EFFECT 3.162055336,< 4
same,PXC50,[1]; MAX_EFFECT 8.571428571,< 4
same,PXC50,[1]; MAX_EFFECT 50.53763441,< 4
same,Percent Effect,[2],-6.52%
same,Percent Effect,[3],-5.33%
same,Percent Effect,[4],-0.418%
same,Percent Effect,[5],8.91%
same,Percent Effect,Trypanosoma cruzi,15.9%
same,Percent Effect,[6],-1.56%
same,Percent Effect,[7],25.3%
same,Percent Effect,Homo sapiens,-20.2%
same,Percent Effect,[8],23.5%
same,Percent Effect,[9],8.64%
same,Percent Effect,[10],33%
